Data reported in PubChem BioAssay (EPA / NIEHS).
Inconclusive results are not listed. The source made the active and inactive calls. How the source made its calls, unless noted: active means hit-call score of the fitted dose curve at least 0.9, where 1 is the maximum; inactive means score below 0.9.

Columns and labels:
[1] = biological target: Ratio of Nucleoli Translocation and Cytoplasm, AR (gene 367) (UniProt P10275); assay: UPITT_HCI_U2OS_AR_TIF2_Nucleoli_Cytoplasm_Ratio_Antagonist: University of Pittsburgh U2OS Androgen Receptor-Transcriptional Intermediary Factor 2 (AR-TIF2) Antagonism High Content Imaging Assay for Ratio of Nucleoli Translocation and Cytoplasm (AID 2283999; active means hit-call score of the fitted dose curve at least 0.9, where 1 is the maximum;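 further: antagonists lower the DHT-driven ratio of nucleolar to cytoplasmic red signal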)
Sequence of Ratio of Nucleoli Translocation and Cytoplasm, AR (gene 367) (P10275 whole entry, looked up): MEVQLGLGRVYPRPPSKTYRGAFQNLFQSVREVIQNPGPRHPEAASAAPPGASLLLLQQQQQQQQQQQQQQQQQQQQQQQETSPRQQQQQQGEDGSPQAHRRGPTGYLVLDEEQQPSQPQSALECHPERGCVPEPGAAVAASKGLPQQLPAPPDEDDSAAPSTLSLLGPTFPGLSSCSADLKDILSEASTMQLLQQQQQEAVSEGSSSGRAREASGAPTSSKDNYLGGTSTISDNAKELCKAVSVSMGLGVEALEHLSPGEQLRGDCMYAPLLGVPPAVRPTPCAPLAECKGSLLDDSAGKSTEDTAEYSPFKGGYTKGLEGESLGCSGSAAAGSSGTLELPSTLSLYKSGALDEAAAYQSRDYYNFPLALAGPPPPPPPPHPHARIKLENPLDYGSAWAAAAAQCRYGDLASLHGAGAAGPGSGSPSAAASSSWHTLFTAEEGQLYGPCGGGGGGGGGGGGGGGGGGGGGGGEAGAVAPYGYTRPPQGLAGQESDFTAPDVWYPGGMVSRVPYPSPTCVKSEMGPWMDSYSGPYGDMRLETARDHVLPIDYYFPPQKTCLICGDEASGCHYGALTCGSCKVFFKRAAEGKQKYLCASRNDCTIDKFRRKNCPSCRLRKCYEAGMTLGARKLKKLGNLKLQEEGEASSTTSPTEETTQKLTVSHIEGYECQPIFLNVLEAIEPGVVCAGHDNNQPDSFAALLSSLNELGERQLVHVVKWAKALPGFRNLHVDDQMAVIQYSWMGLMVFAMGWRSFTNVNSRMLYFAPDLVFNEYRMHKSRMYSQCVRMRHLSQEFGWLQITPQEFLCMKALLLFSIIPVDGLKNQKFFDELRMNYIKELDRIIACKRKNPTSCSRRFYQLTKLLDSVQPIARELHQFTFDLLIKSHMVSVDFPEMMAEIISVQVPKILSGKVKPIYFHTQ
Outline: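 Read-out is the ratio of nucleolar to cytoplasmic AR-RFP fluorescence, imaged by high-content microscopy in U2OS cells coexpressing TIF2-GFP. Single-point 20 uM screen, triplicate confirmation, then 0.195–50 uM dose response; activity referenced to DHT baseline.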

[2] = biological target: Ratio of Nucleoli Translocation and Cytoplasm, AR (gene 367) (UniProt P10275); assay: UPITT_HCI_U2OS_AR_TIF2_Nucleoli_Cytoplasm_Ratio_Agonist: University of Pittsburgh U2OS Androgen Receptor-Transcriptional Intermediary Factor 2 (AR-TIF2) Agonism High Content Imaging Assay for Ratio of Nucleoli Translocation and Cytoplasm (AID 2284000; active means hit-call score of the fitted dose curve at least 0.9, where 1 is the maximum;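 further: hits raise the red nucleolar to cytoplasm ratio above vehicle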)
Outline: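 Human osteosarcoma U2OS line, AR-RFP plus TIF2-GFP; compounds 0.195–50 uM final, 0.5% DMSO. Readout: nucleolar/cytoplasmic RFP ratio by HCI, positive direction vs DMSO baseline.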

[3] = CCTE_Harrill_HTTr_Viability_MCF7: CCTE's 6-hour Cell Viability Assessment for the High-Throughput Transcriptomics (HTTr) Platform, in MCF-7 cells cultured in DMEM + 10% fetal bovine serum, Harrill Lab (AID 2284010)
Outline: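 PI exclusion, high-content imaging; 8-pt dilution series, 6 h exposure; bidirectional fit vs DMSO (neg. ctrl/baseline); gain of signal = loss of membrane integrity.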

[4] = CCTE_Harrill_HTTr_Apoptosis_MCF7: CCTE's 6-hour Apoptosis Assessment for the High-Throughput Transcriptomics (HTTr) Platform, in MCF-7 cells cultured in DMEM + 10% fetal bovine serum, Harrill Lab (AID 2284011)
Outline: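 Apoptosis in MCF-7 cells grown in DMEM with 10% fetal bovine serum was scored after a six hour exposure by high content imaging of caspase-3/7 activation (CellEvent Caspase 3/7 Green), with DMSO serving as negative control and baseline.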

[5] = CCTE_Harrill_HTTr_CellCount_MCF7: CCTE's Cell Proliferation Assessment for the High-Throughput Transcriptomics (HTTr) Platform, Harrill Lab (AID 2284012; active means hit-call score of the fitted dose curve at least 0.9, where 1 is the maximum;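 further: count of Hoechst-stained nuclei per well by high-content imaging in MCF-7 cells; cells exposed to compound for six hours; intended direction is loss of nuclei count meaning fewer cells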)
Outline: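 Readout: Hoechst nuclear count by high-content imaging. MCF-7, 8-point dilution series, 6 h exposure. Bidirectional fit vs DMSO baseline.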

[6] = CCTE_Shafer_MEA_acute_spike_number: CCTE's Neural Acute Assay for Total Number of Spikes, Shafer Lab (AID 2284008)
Outline: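 Using an adaptive detector set to 8x rms noise, spikes were counted in 40-min windows before and after compound addition (0.03-40 uM) to rat cortical networks at 37 C; the well-level change from baseline was analysed relative to DMSO.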

[7] = CCTE_Shafer_MEA_acute_firing_rate_mean: CCTE's Neural Acute Assay for Mean Firing Rate, Shafer Lab (AID 2284009);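 further: analyzed for loss of signal so actives lower firing rate relative to DMSO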
Outline: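 Rat cortical neuron cultures matured to DIV 13 or 15, equilibrated 20 min at 37 C, then recorded 40 min for baseline. Compound (0.03-40 uM) added and a further 40 min recorded; percent change in mean firing rate calculated per well.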

[8] = CCTE_Shafer_MEA_acute_burst_duration_mean: CCTE's Neural Acute Assay for Mean Burst Duration, Shafer Lab (AID 2284014);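 further: hits are decreases in mean burst duration relative to DMSO controls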
Outline: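 Rat cortical cultures, DIV 13/15; 40 min baseline, then 40 min with compound (0.03-40 uM), 37 C. Spikes: 300-5000 Hz band-pass, 8x rms threshold. Read-out: % change in mean single-electrode burst duration, DMSO-referenced, loss direction.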

[9] = CCTE_Shafer_MEA_acute_per_burst_spike_number_mean: CCTE's Neural Acute Assay for Average Number of Spikes Per Burst, Shafer Lab (AID 2284015);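 further: hits are decreases in mean spikes per burst versus baseline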
Outline: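 We recorded spontaneous network firing of rat cortical neurons for 40 min before and 40 min during exposure to compound at 0.03-40 uM, at 37 C. Spikes were detected adaptively at 8x rms noise, and the change in average spikes per burst was fitted against DMSO.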

[10] = CCTE_Shafer_MEA_acute_interburst_interval_mean: CCTE's Neural Acute Assay for Mean Interburst Interval, Shafer Lab (AID 2284016);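 further: percent change of mean interburst interval versus each well's own pre-dose baseline; curves fitted for decrease in interburst interval relative to DMSO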
Outline: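 MEA recording of spontaneous network bursting in primary rat cortical cultures; mean interburst interval was compared before and after a 40-min compound exposure (0.03-40 uM) and expressed as percent change, relative to DMSO.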

Measured: outcome

O=c1cc(-c2ccccc2)oc2cc(O)cc(O)c12
inactive: [1] | [2] | [3]

O=C[C@H](O)[C@H](O)[C@H](O)CO
inactive: [3]

CCCCC[Si](OCC)(OCC)OCC
inactive: [2]

CCCCC(CC)COC(=O)/C=C\C(=O)OCC(CC)CCCC (stereo not given)
inactive: [1] | [2] | [3] | [4] | [5]

OC[C@H]1O[C@H](O[C@]2(CCl)O[C@H](CCl)[C@@H](O)[C@@H]2O)[C@H](O)[C@@H](O)[C@H]1Cl
inactive: [6] | [7] | [8] | [9] | [10]

CC(=O)OCCC(C)CC(C)(C)C (stereo not given)
inactive: [6] | [7] | [8] | [9] | [10]

NCCCN1CCOCC1
inactive: [2]

c1ccc2[nH]ccc2c1
inactive: [1] | [2] | [3] | [5]

CCC/C=C/C=O
inactive: [1] | [2]

OC1OC[C@@H](O)[C@H](O)[C@H]1O (stereo not given in full)
inactive: [6] | [7] | [8] | [9] | [10]

CCCOCC(C)O (stereo not given)
inactive: [1] | [2] | [3] | [4]

C=CCOC(=O)CCC1CCCCC1
inactive: [6] | [7] | [3] | [4] | [5] | [8] | [9] | [10]

NCCNCCN
inactive: [6] | [7] | [8] | [9] | [10]

c1ccc2c(c1)c1cccc3ccc4cccc2c4c31
inactive: [1] | [2] | [3] | [5]

CN(C)C(=N)N=C(N)N
inactive: [6] | [7] | [3] | [5] | [8] | [9] | [10]

C=C[Si](OCC)(OCC)OCC
inactive: [6] | [7] | [8] | [9] | [10]
